Records with an inconclusive call do not appear. The source made the active and inactive calls. How the source made its calls, unless noted: active means hit-call score of the fitted dose curve at least 0.9, where 1 is the maximum; inactive means score below 0.9.

A word on the AC50: it is the concentration giving half of the maximal activity seen.

For assay [1], the target named is Hepatocyte nuclear factor 3-beta (Homo sapiens) (UniProt Q9Y261). The assay is described as follows: ATG_FoxA2_CIS: Attagene CIS-FACTORIAL HepG2 Assay for human Forkhead box A2 (FOXA2) (AID 2282942). As to conditions: HepG2 cis-reporter transcription factor activity, 24 h; actives raise or lower the signal. The procedure, abridged: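 Endogenous transcription factor activity was read in HepG2 cells carrying transiently transfected cis-promoter reporter units. After 24 h dosing, reporter mRNA was quantified by RT-PCR and capillary electrophoresis, and values fitted bidirectionally versus DMSO.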
Sequence of Hepatocyte nuclear factor 3-beta (Homo sapiens) (Q9Y261 whole entry, looked up): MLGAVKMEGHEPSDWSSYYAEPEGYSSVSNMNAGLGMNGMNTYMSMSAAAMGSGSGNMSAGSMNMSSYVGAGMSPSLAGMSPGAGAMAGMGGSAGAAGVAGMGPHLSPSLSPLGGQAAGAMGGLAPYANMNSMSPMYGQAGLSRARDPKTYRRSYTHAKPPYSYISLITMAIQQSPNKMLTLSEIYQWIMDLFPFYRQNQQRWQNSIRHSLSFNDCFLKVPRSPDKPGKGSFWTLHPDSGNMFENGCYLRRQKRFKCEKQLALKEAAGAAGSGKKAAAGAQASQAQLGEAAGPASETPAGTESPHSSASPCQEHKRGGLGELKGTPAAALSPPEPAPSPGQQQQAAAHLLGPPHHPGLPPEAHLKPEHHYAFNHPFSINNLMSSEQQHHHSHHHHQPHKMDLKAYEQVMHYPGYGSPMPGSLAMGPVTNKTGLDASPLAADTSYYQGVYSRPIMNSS

Assay [2] is described as follows: ATG_RORE_CIS: Attagene CIS-FACTORIAL HepG2 Assay for human RAR-related Orphan Receptor Element (RORE) (AID 2282959). The settings on record: HepG2 Attagene cis-factorial RORE reporter, mRNA; actives raise or lower the signal. Put shortly: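 Cells were HepG2 carrying transfected cis-regulated reporter constructs, dosed for 24 hours. Total RNA was reverse-transcribed and reporter cDNA amplified, fluorescently labeled and sized by capillary electrophoresis. Activity was fitted bidirectionally relative to DMSO.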

Assay [3] in a line: ATG_Sox_CIS: Attagene CIS-FACTORIAL HepG2 Assay for human SRY-box transcription factor (SOX) (AID 2282960). The settings on record: HepG2 Attagene cis-factorial SOX reporter, mRNA; actives raise or lower the signal. Put shortly:
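Transient MRTU transfection of HepG2; 24 h compound incubation; TriZol RNA, oligo(dT) RT, PCR, 6-FAM primer extension, HpaI cut, CE. Bidirectional fit, DMSO = baseline.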

For assay [4], the target named is Transcription factor Sp1 (Homo sapiens) (UniProt P08047). The assay is described as follows: ATG_Sp1_CIS: Attagene CIS-FACTORIAL HepG2 Assay for human Specificity Protein 1 (Sp1) (AID 2282961). The settings on record: HepG2 Sp1 cis-reporter transcription, actives raise or lower the signal. Put shortly: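 Endogenous Sp1 activity was gauged in human liver HepG2 cells bearing transfected reporter units under a cis-regulating promoter. After 24 h dosing, reporter mRNA was quantified by RT-PCR with capillary electrophoresis, and activity fitted bidirectionally versus DMSO.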
Sequence of Transcription factor Sp1 (Homo sapiens) (P08047 whole entry, looked up): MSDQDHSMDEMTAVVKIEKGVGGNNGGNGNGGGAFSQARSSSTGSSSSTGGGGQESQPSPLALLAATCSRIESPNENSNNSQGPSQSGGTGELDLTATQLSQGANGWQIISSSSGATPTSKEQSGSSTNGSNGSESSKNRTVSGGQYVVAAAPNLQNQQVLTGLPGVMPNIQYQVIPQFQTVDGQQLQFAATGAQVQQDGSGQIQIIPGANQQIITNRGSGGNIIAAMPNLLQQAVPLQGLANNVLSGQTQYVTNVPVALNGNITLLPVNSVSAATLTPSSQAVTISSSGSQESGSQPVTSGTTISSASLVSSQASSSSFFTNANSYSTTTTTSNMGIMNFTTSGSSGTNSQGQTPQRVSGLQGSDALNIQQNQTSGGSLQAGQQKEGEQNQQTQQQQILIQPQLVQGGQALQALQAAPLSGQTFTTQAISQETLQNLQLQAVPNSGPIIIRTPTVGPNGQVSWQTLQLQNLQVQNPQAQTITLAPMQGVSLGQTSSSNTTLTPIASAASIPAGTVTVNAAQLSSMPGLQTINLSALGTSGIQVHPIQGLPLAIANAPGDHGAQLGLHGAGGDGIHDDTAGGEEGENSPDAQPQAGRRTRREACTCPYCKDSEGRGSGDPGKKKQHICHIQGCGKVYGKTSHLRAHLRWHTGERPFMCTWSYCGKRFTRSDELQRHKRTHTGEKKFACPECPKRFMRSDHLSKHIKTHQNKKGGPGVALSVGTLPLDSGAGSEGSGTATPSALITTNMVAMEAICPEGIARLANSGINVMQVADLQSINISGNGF

Assay [5] is described as follows: ATG_SREBP_CIS: Attagene CIS-FACTORIAL HepG2 Assay for human Sterol Regulatory Element Binding (SREBP) (AID 2282962). As to conditions: HepG2 Attagene cis-factorial SREBP reporter, mRNA; actives raise or lower the signal. The procedure, abridged:
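In this cis-format assay, HepG2 liver cells express reporters controlled by promoter elements responsive to native transcription factors. Exposure lasts 24 h; reporter mRNA fluorescence from capillary electrophoresis gives the signal, fitted bidirectionally against DMSO.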

Assay [6] addresses Signal transducer and activator of transcription 3 (Homo sapiens) (UniProt P40763). As to the kind of experiment: ATG_STAT3_CIS: Attagene CIS-FACTORIAL HepG2 Assay for human Signal Transducer and Activator of Transcription 3 (STAT3) (AID 2282963). As to conditions: HepG2, Attagene cis-factorial STAT3 reporter transcription; actives raise or lower the signal. The procedure, abridged: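 Readout: fluorescent reporter mRNA fragments resolved by capillary electrophoresis. Setup: HepG2 transfected with MRTUs reporting endogenous transcription-factor activity, dosed 24 h. Gain or loss of signal fitted bidirectionally against DMSO control.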

Assay [7] can be described thus: ATG_TA_CIS: Attagene CIS-FACTORIAL HepG2 Assay for human TA Basal Promoter (AID 2282964). The settings on record: HepG2 Attagene CIS-factorial TA basal promoter reporter; actives raise or lower the signal. Put shortly: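 HepG2 cells transiently transfected with multiple reporter units under cis promoter elements, reporting endogenous transcription factor activity; this endpoint tracks the TA basal promoter as background control. Reporter mRNA after 24 h dosing measured by RT-PCR/capillary electrophoresis; bidirectional fits versus DMSO.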

Assay [8] in a line: ATG_TCF_b_cat_CIS: Attagene CIS-FACTORIAL HepG2 Assay for human T-Cell-Factor with beta-catenin (TCF/b-cat) (AID 2282965). As to conditions: HepG2 TCF/beta-catenin cis-reporter transcription, actives raise or lower the signal. The procedure, abridged:
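HepG2 cells transiently transfected with cis-promoter-driven multiplexed reporter units; reporter mRNA measured 24 h after dosing by RT-PCR, FAM labelling, HpaI digestion and capillary electrophoresis. Bidirectional fitting relative to DMSO baseline.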

Assay [9] is described as follows: ATG_TAL_CIS: Attagene CIS-FACTORIAL HepG2 Assay for human TAL Basal Promoter (AID 2282966).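 Further: background control endpoint measuring basal TAL promoter reporter mRNA not a specific factor.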 As to conditions: HepG2 Attagene cis-factorial TAL promoter reporter; actives raise or lower the signal. The procedure, abridged:
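Human hepatoma HepG2 cells, transfected with promoter-regulated reporter units, were treated 24 h. Reporter transcript levels, measured through RT-PCR and capillary electrophoresis, were fitted for gain or loss relative to DMSO.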

Assay [10] can be described thus: ATG_VDRE_CIS: Attagene CIS-FACTORIAL HepG2 Assay for human Vitamin D Receptor Element (VDRE) (AID 2282968). The settings on record: HepG2 VDRE cis-reporter transcription, actives raise or lower the signal. Put shortly:
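Transient MRTU transfection of HepG2, 24 h compound exposure. Readout: reporter transcripts via RT-PCR and capillary electrophoresis, fluorescence. Bidirectional fit vs DMSO.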

The target of assay [11] is Transcriptional activator Myb (Homo sapiens) (UniProt P10242). As to the kind of experiment: ATG_Myb_CIS: Attagene CIS-FACTORIAL HepG2 Assay for human Myeloblastosis (Myb) Proto-Oncogene Transcription Factor (AID 2282986). As to conditions: HepG2 Attagene CIS-FACTORIAL Myb reporter transcription; actives raise or lower the signal. The procedure, abridged:
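Steps: transfect HepG2 with cis-regulated reporter units; dose with chemical for 24 h; isolate RNA, reverse-transcribe, PCR-amplify and FAM-label reporter sequences; digest with HpaI; resolve by capillary electrophoresis. Activity fitted in both directions relative to DMSO.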

Assay [12] addresses Nuclear respiratory factor 1 (Homo sapiens) (UniProt Q16656). As to the kind of experiment: ATG_NRF1_CIS: Attagene CIS-FACTORIAL HepG2 Assay for human Nuclear Respiratory Factor 1 (NRF1) Orphan Gene (AID 2282987). The settings on record: HepG2 NRF1 cis-element reporter, Attagene multiplex; actives raise or lower the signal. The procedure, abridged:
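Fluorescence intensity of labelled reporter cDNA fragments, resolved by capillary electrophoresis, served as readout for NRF1 cis-element activity. Transiently transfected HepG2 cells were dosed for 24 hours; activity in either direction was fitted against DMSO negative control.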

Assay [13] is described as follows: ATG_NFI_CIS: Attagene CIS-FACTORIAL HepG2 Assay for human Nuclear Factor I (NFI) (AID 2282989). The settings on record: HepG2 cis-regulatory reporter, NFI response element transcription; actives raise or lower the signal. The procedure, abridged: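 Endogenous TF activity in HepG2 cells transiently transfected with cis-element-driven multiplexed reporter units, read 24 h after dosing. Reporter mRNA quantified by RT-PCR, 6-FAM labelling, HpaI digestion and capillary electrophoresis; bidirectional fit versus DMSO.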

The target of assay [14] is Myc proto-oncogene protein (Homo sapiens) (UniProt P01106). The assay is described as follows: ATG_Myc_CIS: Attagene CIS-FACTORIAL HepG2 Assay for human Myelocytomatosis (Myc) Proto-Oncogene Transcription Factor (AID 2282990). The settings on record: HepG2, Attagene cis-reporter transcription factor activity; actives raise or lower the signal. Put shortly:
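Transiently transfected HepG2 cells bearing cis-promoter reporter units for endogenous transcription factors; 24 h exposure. Reporter mRNA measured by RT-PCR, 6-FAM primer extension, HpaI cut and capillary electrophoresis; bidirectional fit relative to DMSO.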

Assay [15] is described as follows: ATG_NRF2_ARE_CIS: Attagene CIS-FACTORIAL HepG2 Assay for human Nuclear Factor Erythroid 2 Related Factor 2 (NFR2) response to Antioxidant Response Elements (ARE) (AID 2282992). As to conditions: HepG2 Attagene ARE/NRF2 reporter, transcription factor activity; actives raise or lower the signal. Put shortly:
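Using transiently transfected HepG2 cells exposed for 24 h, reporter mRNA levels were determined by RT-PCR with fluorescent primer extension and capillary electrophoresis, analysed for gain or loss of signal against DMSO.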

Assay [16] in a line: ATG_Oct_MLP_CIS: Attagene CIS-FACTORIAL HepG2 Assay for human Octamer-Binding Transcription Factor (Oct) (AID 2282993). The settings on record: HepG2 Attagene cis-factorial Oct reporter, mRNA; actives raise or lower the signal. The procedure, abridged: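 HepG2 cells transiently transfected with cis-element-driven reporter transcription units (endogenous TF activity); 24 h compound exposure. Reporter mRNA quantified by RT-PCR, 6-FAM labelling, HpaI digestion and capillary electrophoresis; bidirectional fit versus DMSO baseline.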

Assay [17] concerns the target Cellular tumor antigen p53 (Homo sapiens) (UniProt P04637). The assay is described as follows: ATG_p53_CIS: Attagene CIS-FACTORIAL HepG2 Assay for human p53 Transcription Factor (AID 2282994). As to conditions: HepG2 p53 cis-element reporter, Attagene mRNA; actives raise or lower the signal. Put shortly: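 In HepG2 cells, reporter transcription units under cis-regulatory promoters were transiently introduced. Following 24 h treatment, RNA was processed to labelled, digested cDNA fragments read by capillary electrophoresis; fitting was bidirectional versus DMSO.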

For assay [18], the target named is Nuclear receptor subfamily 1 group I member 2 (Homo sapiens) (UniProt O75469). The assay is described as follows: ATG_PXR_TRANS: Attagene TRANS-FACTORIAL HepG2 Assay for human Pregnane X Receptor (PXR) (AID 2283008; active means hit-call score of the fitted dose curve at least 0.9, where 1 is the maximum). The procedure, abridged:
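Multiplexed TRANS reporter panel in HepG2; this component tracks PXR-Gal4-driven reporter mRNA after 24 h dosing, measured by RT-PCR with capillary electrophoresis fluorescence, fitted against DMSO.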

A short description of assay [19]: ATG_XTT_Cytotoxicity: Cytotoxicity Assessment in the Attagene TRANS-FACTORIAL HepG2 Assay (AID 2283584; active means hit-call score of the fitted dose curve at least 0.9, where 1 is the maximum). The procedure, abridged: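 24 h chemical exposure of reporter-transfected HepG2; XTT signal loss vs DMSO indicates cytotoxicity.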
Assay [20] concerns the target Heat shock factor protein 1 (Homo sapiens) (UniProt Q00613). As to the kind of experiment: ATG_HSE_CIS: Attagene CIS-FACTORIAL HepG2 Assay for human Heat Shock Transcription Factor 1 (HSE) (AID 2282953). As to conditions: HepG2 HSE cis-reporter, Attagene RNA transcription; actives raise or lower the signal. Put shortly: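 HepG2 cells transfected with cis-promoter reporter units sensing endogenous transcription factor activity; reporter mRNA quantified 24 h post-dose by RT-PCR and capillary electrophoresis of 6-FAM-labelled products. Bidirectional fitting against DMSO.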

Sequence of Heat shock factor protein 1 (Homo sapiens) (Q00613 whole entry, looked up): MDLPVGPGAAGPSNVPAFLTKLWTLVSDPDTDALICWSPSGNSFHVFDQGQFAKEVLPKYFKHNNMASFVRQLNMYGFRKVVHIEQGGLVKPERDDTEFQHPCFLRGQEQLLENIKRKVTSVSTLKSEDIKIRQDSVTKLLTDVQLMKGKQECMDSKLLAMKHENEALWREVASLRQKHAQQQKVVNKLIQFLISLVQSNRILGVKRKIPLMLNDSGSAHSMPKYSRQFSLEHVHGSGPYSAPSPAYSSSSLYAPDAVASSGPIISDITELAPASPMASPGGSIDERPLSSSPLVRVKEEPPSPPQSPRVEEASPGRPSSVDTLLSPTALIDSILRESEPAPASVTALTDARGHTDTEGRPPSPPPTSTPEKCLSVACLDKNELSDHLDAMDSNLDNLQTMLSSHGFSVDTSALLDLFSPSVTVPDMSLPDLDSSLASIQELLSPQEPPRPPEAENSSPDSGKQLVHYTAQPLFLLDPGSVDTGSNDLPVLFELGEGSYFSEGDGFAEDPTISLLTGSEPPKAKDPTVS
Sequence of Cellular tumor antigen p53 (Homo sapiens) (P04637 whole entry, looked up, the tested form may be a part): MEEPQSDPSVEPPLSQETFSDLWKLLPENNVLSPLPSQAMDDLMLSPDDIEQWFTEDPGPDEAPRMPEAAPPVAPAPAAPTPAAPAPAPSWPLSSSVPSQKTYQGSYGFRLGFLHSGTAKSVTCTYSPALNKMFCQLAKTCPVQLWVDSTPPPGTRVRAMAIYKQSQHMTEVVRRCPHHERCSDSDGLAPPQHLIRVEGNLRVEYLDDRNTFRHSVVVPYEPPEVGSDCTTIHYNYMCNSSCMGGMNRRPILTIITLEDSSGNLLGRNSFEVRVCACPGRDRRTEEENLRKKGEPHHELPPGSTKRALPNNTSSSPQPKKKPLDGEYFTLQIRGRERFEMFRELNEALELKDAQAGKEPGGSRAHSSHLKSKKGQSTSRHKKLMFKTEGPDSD
Sequence of Signal transducer and activator of transcription 3 (Homo sapiens) (P40763 whole entry, looked up, the tested form may be a part): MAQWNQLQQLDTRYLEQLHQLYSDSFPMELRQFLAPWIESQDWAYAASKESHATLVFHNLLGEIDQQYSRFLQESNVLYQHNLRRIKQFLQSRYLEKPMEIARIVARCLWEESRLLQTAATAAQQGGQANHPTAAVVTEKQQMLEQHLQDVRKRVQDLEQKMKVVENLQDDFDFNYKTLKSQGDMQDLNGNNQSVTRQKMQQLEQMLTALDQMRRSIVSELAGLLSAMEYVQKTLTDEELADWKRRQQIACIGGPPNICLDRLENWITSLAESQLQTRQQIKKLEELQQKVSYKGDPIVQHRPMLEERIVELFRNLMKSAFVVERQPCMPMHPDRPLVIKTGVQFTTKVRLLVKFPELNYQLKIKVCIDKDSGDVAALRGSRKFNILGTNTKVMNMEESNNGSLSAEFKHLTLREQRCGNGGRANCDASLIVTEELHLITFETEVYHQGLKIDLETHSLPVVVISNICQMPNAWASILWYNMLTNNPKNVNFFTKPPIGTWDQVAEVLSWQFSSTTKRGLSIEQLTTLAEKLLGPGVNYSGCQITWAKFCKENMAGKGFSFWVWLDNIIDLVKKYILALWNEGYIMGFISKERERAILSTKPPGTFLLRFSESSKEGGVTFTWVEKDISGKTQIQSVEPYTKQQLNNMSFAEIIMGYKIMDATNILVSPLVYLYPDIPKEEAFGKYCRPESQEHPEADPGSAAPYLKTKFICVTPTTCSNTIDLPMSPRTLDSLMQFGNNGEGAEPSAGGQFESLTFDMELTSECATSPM
Sequence of Nuclear receptor subfamily 1 group I member 2 (Homo sapiens) (O75469 whole entry, looked up, the tested form may be a part): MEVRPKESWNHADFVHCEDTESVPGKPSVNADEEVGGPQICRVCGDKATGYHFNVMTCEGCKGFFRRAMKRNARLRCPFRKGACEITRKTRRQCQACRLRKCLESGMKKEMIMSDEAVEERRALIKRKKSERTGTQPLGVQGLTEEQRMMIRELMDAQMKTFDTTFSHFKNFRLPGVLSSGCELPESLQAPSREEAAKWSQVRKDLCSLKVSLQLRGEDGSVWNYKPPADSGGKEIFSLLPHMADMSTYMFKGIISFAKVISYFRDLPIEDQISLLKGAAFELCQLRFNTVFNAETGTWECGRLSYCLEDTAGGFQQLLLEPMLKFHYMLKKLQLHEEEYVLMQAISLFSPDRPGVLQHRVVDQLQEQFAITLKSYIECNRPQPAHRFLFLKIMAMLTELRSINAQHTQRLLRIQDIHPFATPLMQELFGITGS
Sequence of Transcriptional activator Myb (Homo sapiens) (P10242 whole entry, looked up): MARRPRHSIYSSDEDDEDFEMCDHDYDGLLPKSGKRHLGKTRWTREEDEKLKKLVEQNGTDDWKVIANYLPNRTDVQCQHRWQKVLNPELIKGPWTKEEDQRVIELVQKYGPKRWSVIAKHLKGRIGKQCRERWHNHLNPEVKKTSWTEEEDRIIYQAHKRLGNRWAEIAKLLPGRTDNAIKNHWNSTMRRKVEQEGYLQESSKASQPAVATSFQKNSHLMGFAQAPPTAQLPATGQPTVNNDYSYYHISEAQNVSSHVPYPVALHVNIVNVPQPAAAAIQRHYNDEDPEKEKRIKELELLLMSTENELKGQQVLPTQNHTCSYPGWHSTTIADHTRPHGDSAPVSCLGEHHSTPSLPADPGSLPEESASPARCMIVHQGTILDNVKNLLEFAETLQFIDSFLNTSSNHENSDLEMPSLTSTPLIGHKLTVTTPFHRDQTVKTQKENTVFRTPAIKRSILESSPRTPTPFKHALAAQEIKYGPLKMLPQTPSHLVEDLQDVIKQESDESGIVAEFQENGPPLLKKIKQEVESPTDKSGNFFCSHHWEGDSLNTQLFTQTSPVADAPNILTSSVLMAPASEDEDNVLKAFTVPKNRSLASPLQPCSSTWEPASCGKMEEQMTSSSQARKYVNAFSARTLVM
Sequence of Myc proto-oncogene protein (Homo sapiens) (P01106 whole entry, looked up): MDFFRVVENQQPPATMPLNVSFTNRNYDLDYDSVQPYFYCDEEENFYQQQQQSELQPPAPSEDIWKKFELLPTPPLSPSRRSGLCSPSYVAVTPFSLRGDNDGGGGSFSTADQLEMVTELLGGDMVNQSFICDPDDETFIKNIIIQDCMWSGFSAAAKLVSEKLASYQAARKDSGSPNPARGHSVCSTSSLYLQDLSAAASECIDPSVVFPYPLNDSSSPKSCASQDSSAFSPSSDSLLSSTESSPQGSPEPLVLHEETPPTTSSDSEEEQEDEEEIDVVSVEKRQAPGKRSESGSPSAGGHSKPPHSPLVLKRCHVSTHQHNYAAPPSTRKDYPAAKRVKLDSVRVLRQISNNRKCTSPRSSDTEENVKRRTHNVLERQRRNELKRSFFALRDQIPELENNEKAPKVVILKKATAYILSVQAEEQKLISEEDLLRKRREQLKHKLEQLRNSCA
Sequence of Nuclear respiratory factor 1 (Homo sapiens) (Q16656 whole entry, looked up, the tested form may be a part): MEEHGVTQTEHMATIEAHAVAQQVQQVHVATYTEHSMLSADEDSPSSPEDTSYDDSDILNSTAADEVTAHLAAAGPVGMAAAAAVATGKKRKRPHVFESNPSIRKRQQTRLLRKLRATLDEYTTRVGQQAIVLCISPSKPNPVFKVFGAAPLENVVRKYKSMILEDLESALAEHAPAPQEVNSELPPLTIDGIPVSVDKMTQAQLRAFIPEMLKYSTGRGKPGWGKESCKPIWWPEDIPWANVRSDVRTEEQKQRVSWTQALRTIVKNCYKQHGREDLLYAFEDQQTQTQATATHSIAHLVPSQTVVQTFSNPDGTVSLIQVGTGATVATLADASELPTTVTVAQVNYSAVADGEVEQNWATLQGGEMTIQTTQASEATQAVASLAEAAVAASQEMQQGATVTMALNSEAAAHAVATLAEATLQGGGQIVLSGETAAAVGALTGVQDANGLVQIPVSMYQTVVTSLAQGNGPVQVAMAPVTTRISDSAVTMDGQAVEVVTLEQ

Take `CCC(=O)OCc1ccc(OC)cc1`: the result in [1], in assay [2], in assay [3], in assay [4], in assay [5] and in [6] was inactive. The compound was classed as inactive in assay [7], in assay [8], in assay [9], in [10], in assay [11] and in [12]. Besides, the call in assay [13], in assay [14], in assay [15], in assay [16], in assay [17] and in assay [19] was inactive. Besides, the AC50 in [18] is 31.6 µM (active).

`CCCCCCCC#N`: the result in [1], in assay [20], in assay [2], in [3], in [4] and in [5] was inactive. For the same compound, the compound was called inactive in assay [6], in [7], in assay [8], in assay [9], in [10] and in [11]. Moreover, the result in assay [12], in [13], in assay [14], in assay [15], in [16] and in assay [18] was inactive. Further, the result in assay [19] was inactive.

As for `CCOC(=O)CC(=O)OCC`, the compound was called inactive in [1], in [20], in assay [2], in assay [3], in assay [4] and in [5]. Also, the compound was called inactive in assay [6], in [7], in [8], in assay [9], in assay [10] and in assay [11]. Besides, the call in assay [12], in assay [13], in assay [14], in assay [15], in assay [16] and in assay [17] was inactive.

Turning to `CCCCC(CC)COC(=O)CS` (centres undefined), the outcome in [1], in assay [20], in assay [3], in [4], in [5] and in [6] was inactive. Besides, the call in [7], in assay [8], in assay [9], in [11], in assay [12] and in [13] was inactive. In addition, the compound was called inactive in assay [14], in assay [15], in [16], in assay [17] and in [18]. Besides, the AC50 in [10] is 26.4 µM (active).

Source of the values: PubChem BioAssay (EPA / NIEHS).
